Among the data in the antibiotic and cytotoxicity screens of Wong et al. (2023) are cytotoxicity call values, retold here.

The whole screen tested about 39,000 compounds, of which about 3,300 (8.5%) were called active. The sample holds actives, similar compounds and a random draw of the others, so the mix is not that of the screen.

This test relates to HepG2. The experiment in a line: cytotoxicity call (relative viability < 0.9). As to conditions: 10 µM.
For the molecule `C[C@@H]1CCCCO[C@@H](CN(C)CC2CCCCC2)[C@H](C)CN([C@@H](C)CO)C(=O)c2cc(NC(=O)c3ccccc3)ccc2O1`, the cytotoxicity call was “inactive”.
The entry for `O=C(C[C@@H]1CC[C@@H](NC(=O)C2CC2)[C@@H](CO)O1)NCCCN1CCOCC1` is “inactive”; for `C[C@H]1CN([C@@H](C)CO)S(=O)(=O)c2ccc(C#Cc3ccncc3)cc2O[C@@H]1CN(C)C(=O)C1CCC1` it is “inactive”.
As for `COc1ccc(CNC(=O)C[C@@H]2C[C@@H]3c4cc(NS(=O)(=O)c5ccc(F)cc5)ccc4O[C@@H]3[C@@H](CO)O2)cc1`, the cytotoxicity call is “inactive”.
For `C[C@H]1CCCCO[C@H](CN(C)C(=O)Nc2ccc3c(c2)OCO3)[C@@H](C)CN([C@@H](C)CO)C(=O)c2cc(NS(=O)(=O)c3cccs3)ccc2O1`, the cytotoxicity call was “inactive”.
As to `C[C@@H]1CCCCO[C@@H](CN(C)C(=O)Nc2cccc3ccccc23)[C@H](C)CN([C@@H](C)CO)C(=O)c2cc(NC(=O)Nc3cccc4ccccc34)ccc2O1`, the cytotoxicity call is “active”.
Regarding `C[C@@H]1CN([C@@H](C)CO)C(=O)c2cc(NC(=O)Cc3cn(C)c4ccccc34)ccc2O[C@@H]1CN(C)Cc1ccc(Oc2ccccc2)cc1`, the cytotoxicity call was “inactive”.
In the case of `C[C@@H]1CN([C@@H](C)CO)C(=O)c2c(c3ccccc3n2C)-c2ccccc2CO[C@@H]1CN(C)C(=O)[C@H](C)c1ccccc1`, the cytotoxicity call is “inactive”.
On to `Cc1noc(C)c1NC(=O)N(C)C[C@H]1OCCCC[C@H](C)Oc2ccc(NC(=O)C3CCCCC3)cc2C(=O)N([C@H](C)CO)C[C@@H]1C`, for which the cytotoxicity call is “inactive”.
As for `C[C@@H]1CN([C@H](C)CO)C(=O)c2cc(NS(=O)(=O)c3ccccc3)ccc2O[C@@H](C)CCCCO[C@H]1CN(C)C(=O)C1CCCCC1`, the cytotoxicity call was “inactive”.
Regarding `CCCCOc1ccc(C(=O)CCN2CCCCC2)cc1.Cl`, the cytotoxicity call is “active”.
The entry for `Nc1nnc(N[C@H]2CCCCNC2=O)[nH]1` is “inactive”; for `O=C(C[C@@H]1CC[C@H]2[C@@H](COC[C@@H](O)CN2C(=O)c2ccncc2)O1)NC1CCC1` it is “inactive”; for `C[C@H](CO)N1C[C@H](C)[C@H](CN(C)Cc2ccc(C(F)(F)F)cc2)Oc2ccc(NC(=O)Cc3cn(C)c4ccccc34)cc2CC1=O` it is “inactive”.
Take `CSC[C@H]1O[C@H](n2ccc3c(N)ncnc32)[C@@H](O)[C@H]1O`: the cytotoxicity call was “inactive”.
Take `C[C@@H]1CN([C@@H](C)CO)C(=O)c2cc(NC(=O)Nc3ccc(F)cc3)ccc2O[C@@H](C)CCCCO[C@@H]1CN(C)CC1CCCCC1`: the cytotoxicity call is “active”.
Regarding `O=C(C[C@H]1C[C@H]2c3cc(NC(=O)c4ccc5c(c4)OCO5)ccc3O[C@H]2[C@H](CO)O1)NCCN1CCCCC1`, the cytotoxicity call was “inactive”.
On to `CCNC(=O)c1cc2c(c(-c3cccc(-c4cccc(F)c4)c3)n1)[C@@H](CCO)N([S@](=O)C(C)(C)C)C2`, for which the cytotoxicity call is “inactive”.
Regarding `C[C@@H]1CN([C@@H](C)CO)C(=O)c2cc(NC(=O)C3CCCCC3)ccc2O[C@@H](C)CCCCO[C@@H]1CN(C)Cc1ccncc1`, the cytotoxicity call was “inactive”.
